HCT116 bCat-KO: primary screen for growth suppressors in beta-catenin knockout HCT116 cells (colon tumor, human); HCT116 beta-catenin knockout viability, CellTiter-Glo, 60 h; active compounds read low; viability, % at 10 µM; actives 1.5% (n = 140,000);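 active means viability at or under a set limit, the compound median less 4 SD, cut at about 6% in these data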;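 further: 0% = Hyamine 1622 control at 20 µM and 100% = untreated cell control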
Insulin prom inh: inhibitors of insulin promoter-driven GFP, primary screen, imaging, TRM-6 cells (human fetal islet line), eGFP reporter, cell count; reporter expression induced with tamoxifen; inhibition, % at 2 µM; actives 0.9% (n = 130,000); AID 1273, 2008;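 active means inhibition above the mean plus 3 SD, with well images judged a real hit on visual review, cut at about 60% in these data, passing the limit was not always enough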
L major viab: Leishmania major promastigote growth inhibition, primary screen | Leishmania major promastigotes, resazurin fluorescence viability | inhibition, % at 10 µM | actives 9% (n = 200,000) | AID 1063, 2008; in the data active means inhibition above about 50%;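 further: promastigotes grown with compound for 44 hours at 28 °C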
ROMK primary: ROMK potassium channel modulators, primary screen, cell-based, thallium flux, MLSMR library; ATP-sensitive inward rectifier potassium channel 1 (Homo sapiens), P48048; Tet-inducible ROMK, thallium flux fluorescence; actives lie on both sides; B-score at 10 µM; actives 2% (n = 130,000);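 active means signal ratio slope over the read window, or its plate-corrected B-score, at least 3 SD from the plate mean, either direction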;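 further: B-score of the F/F0 ratio slope over 7 to 12 s after thallium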
PTEN del growth: growth suppression of PTEN-null HCT116, primary screen, cell-based, CellTiter-Glo. HCT116 PTEN-null viability, 60 h; active compounds read low. actives 1.2% (n = 140,000). viability, % at 10 µM;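 active means viability at or below a set limit, 4 SD under the median of all tested compounds, cut at about 3.7% in these data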;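 further: PTEN knockout HCT116 line with beta catenin targeted HCT116 as companion control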
p97 ATPase inh: inhibitors of human p97 ATPase, primary screen, biochemical | Transitional endoplasmic reticulum ATPase (Homo sapiens), P55072 | actives 0.42% (n = 220,000) | inhibition, % at 8 µM | AID 1481, 2009 | recombinant p97 ATPase, Kinase-Glo ATP luminescence, 3 h; in the data active means inhibition above about 15%;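 further: 0% = DMSO vehicle and 100% = wells lacking enzyme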
Target sequence (P55072 whole entry, looked up): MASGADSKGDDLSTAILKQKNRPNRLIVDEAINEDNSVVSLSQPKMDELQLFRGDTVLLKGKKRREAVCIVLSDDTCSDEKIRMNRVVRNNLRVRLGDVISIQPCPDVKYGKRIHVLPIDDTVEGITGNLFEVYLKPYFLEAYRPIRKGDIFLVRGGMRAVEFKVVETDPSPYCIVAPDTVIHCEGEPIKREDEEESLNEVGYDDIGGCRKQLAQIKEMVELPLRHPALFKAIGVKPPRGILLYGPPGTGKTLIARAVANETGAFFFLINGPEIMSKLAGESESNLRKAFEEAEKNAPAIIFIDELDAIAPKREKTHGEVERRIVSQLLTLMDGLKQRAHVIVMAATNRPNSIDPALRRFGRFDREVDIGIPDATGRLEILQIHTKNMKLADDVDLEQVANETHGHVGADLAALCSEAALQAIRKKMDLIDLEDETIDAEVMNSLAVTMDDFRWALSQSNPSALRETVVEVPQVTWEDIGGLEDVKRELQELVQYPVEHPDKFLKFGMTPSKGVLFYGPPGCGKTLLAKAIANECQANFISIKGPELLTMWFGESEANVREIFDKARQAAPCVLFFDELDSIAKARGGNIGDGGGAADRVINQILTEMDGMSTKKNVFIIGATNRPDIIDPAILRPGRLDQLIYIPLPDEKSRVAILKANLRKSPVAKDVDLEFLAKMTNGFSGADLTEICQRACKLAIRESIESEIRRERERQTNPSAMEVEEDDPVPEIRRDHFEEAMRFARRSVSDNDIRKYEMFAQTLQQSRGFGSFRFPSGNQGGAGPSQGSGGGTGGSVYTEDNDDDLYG
* = called active by the depositor; x = not tested or not shown. An excerpt weighted towards active compounds, which were near 10% of everything screened.

SMILES	HCT116 bCat-KO	Insulin prom inh	L major viab	ROMK primary	PTEN del growth	p97 ATPase inh
CCOC(=O)c1cc2c(=O)n3ccccc3nc2n(CC(C)C)c1=NC(=O)c1ccco1	82	3	43	x	70	-5
COC(=O)c1c(N2C(=O)[C@H]3[C@@H](C2=O)[C@]2(C(=O)Nc4ccc(C)cc42)N2CCC[C@@H]32)sc(C)c1C	x	-75	14	0.008	x	-1
Cc1ccccc1CN1CCN(CC2CC3C=CC2C3)CC1 (centres undefined)	81	-4	87*	-1.6	81	-2
CCCC[n+]1ccn(-c2nc3ccccc3nc2[N-]S(=O)(=O)c2ccc(C)cc2)c1	96	-25	99*	0	96	-3
CN1CCN(c2ccccc2NC(=O)c2ccc(N3CCCC3)c([N+](=O)[O-])c2)CC1	x	x	65*	-0.86	x	1
O=C(N/N=C/c1ccc(O)cc1)c1cccc(N/N=C/c2ccc(O)cc2)c1	x	x	x	x	x	17*
O=C(OC1C2CCC1C1CN(CCc3ccccc3)CC12)c1ccccc1 (centres undefined)	87	0	51*	-3.1	82	5
COc1ccc(C(=O)Nc2nnc(-c3ccco3)s2)cc1	1.6*	x	19	0.24	1.8*	-7
COc1ccc(Oc2c(Cl)cnn(-c3ccc(Cl)c(Cl)c3)c2=O)cc1	1.0*	10	0	x	0.7*	-2
CC[N+]1(CC(O)COC2CC(C)CC(C)(C)C2)CCOCC1 (centres undefined)	x	x	x	x	x	8
COc1ccc(-c2c(C(F)(F)F)nn(C)c2NC(=O)CSCC(=O)O)cc1	x	x	x	0.037	x	0
CCOC(=O)C1(Cc2ccccc2)CCN(Cc2cccc3c2OCO3)CC1	x	x	66*	x	x	3
Cc1ccc(S(=O)(=O)N2CCN(C(C)C(=O)Nc3ccccc3-c3ccccc3)CC2)cc1 (centres undefined)	80	-22	94*	0.083	84	3
CCOC(=O)CSc1nnc(CSc2nc3sc4c(c3c(=O)[nH]2)CCCC4)n1-c1ccccc1	94	28	-12	x	103	-5
COC(=O)c1ccc(CSc2nc3ccccc3c(=O)n2-c2ccccc2)o1	75	19	19	0.035	79	-6
O=C(Nc1cccc(C(=O)N2CCN(c3cccc(Cl)c3)CC2)c1)c1ccccc1	x	15	13	-0.053	x	-1
CC(C)(C)NCC(O)Cn1cc(C=O)c2ccccc21 (centres undefined)	x	x	-1	1.3	x	2
Cc1ccc(C)c(NC(=O)CN(C)C(=O)c2nn(C)c(=O)c3ccccc23)c1	x	x	-2	0.0034	x	3
Cc1cc(=O)oc2cc(Oc3ncccc3[N+](=O)[O-])ccc12	x	x	-10	-0.96	x	0
CCOC(=O)C1(Cc2ccccc2)CCCN(CCCn2cccn2)C1 (centres undefined)	x	x	91*	-0.15	x	-3
BrC(=C\c1ccccc1)/C=N/n1cnnc1	x	-120	100*	-0.56	x	3
OCCN1CCN(CCCN2c3ccccc3Sc3ccc(Cl)cc32)CC1	1.5*	24	96*	x	2.3*	-6
CCC(=NCCc1c(C)[nH]c2ccccc12)C1=C(O)CC(c2ccccc2)CC1=O (centres undefined)	24	-16	96*	-0.081	27	3
O=C(CN(C(=O)c1csnn1)c1cccc2ccccc12)NC1CCCC1	x	-14	8	-0.019	x	-1
COC(=O)c1sc(NC(=O)c2ccco2)c(C#N)c1C	x	x	x	x	x	2
SMILES	HCT116 bCat-KO	Insulin prom inh	L major viab	ROMK primary	PTEN del growth	p97 ATPase inh
CN(Cc1nc(-c2ccc(C(F)(F)F)cc2)no1)C1CCOCC1	x	x	-1	0.013	x	-1
CC1C/C(=N/NC(=O)c2ccc(CSc3nc4ccccc4[nH]3)cc2)CC(C)(C)C1 (centres undefined)	91	-27	39	x	98	8
Cc1sc2ncnc(Sc3ccccc3C(=O)O)c2c1C	x	-20	0	1	x	2
Cc1ccc(Oc2ccc(NC(=O)CSc3n[nH]c(N)n3)cc2)cc1	83	22	59*	-0.85	82	5
N#CC1=C(N)N2C(=C(C#N)C1c1ccc(Br)cc1)Nc1ccccc12 (centres undefined)	1.9*	x	18	x	2.2*	3
COc1ccc(N=C2NN=C(c3ccc4c(c3)OCCO4)CS2)cc1	86	9	0	2	92	6
O=C(O)c1cccc(N/N=C/c2sc(N3CCOCC3)nc2-c2ccccc2)c1	98	47	29	0.91	99	6
Cc1cc(/C=N/NC(N)=S)c(C)n1-c1ccc(Cl)c(Cl)c1	34	-14	100*	-0.45	25	-6
O=C(CCCOc1ccc(Cl)cc1Cl)Nc1ccncc1	69	39	99*	-0.14	81	0
CCc1ccc(S(=O)(=O)NC(=S)NC2CCCCC2)cc1	x	x	-1	-0.14	x	0
COc1cc(/C=C/C(=O)O)ccc1OS(=O)(=O)c1ccc(C)cc1	x	x	-10	-0.75	x	4
COc1ccc(-n2cc(CN[C@H]3CCCCNC3=O)c(-c3cccc(F)c3)n2)cc1	x	x	x	x	x	2
C=CCNC(=S)Nc1ccc2cn[nH]c2c1	x	x	x	x	x	7
CCN1CCN(C(c2cccs2)C(C)NC(=O)CC(C)C)CC1 (centres undefined)	95	x	0	x	117	3
CC(=O)Nc1nc2c(s1)C(=O)NCCC2	x	x	-2	1.3	x	-1
CCNC(=O)n1cc(-n2cncn2)c(-c2ccc(Cl)cc2)n1	x	x	3	-0.06	x	4
CN(C)CCCC(C)(O)C(C)(C)c1ccccc1 (centres undefined)	102	-15	-3	0.44	103	15*
COC(=O)c1ccc(OCCN2CCCCCC2)cc1	x	-24	88*	-0.18	x	1
O=C(CCc1ccccc1)c1nnc(-c2ccccc2)o1	x	x	-13	-0.14	x	0
Cn1nnnc1SCC(=O)NC(=O)c1cccc([N+](=O)[O-])c1	x	x	x	x	x	2
O=C(Nc1ccc(NC(=S)NC(=O)C(c2ccccc2)c2ccccc2)cc1)c1ccccc1	x	33	98*	x	x	5
CCN1/C(=C/c2ccc3cc(C)ccc3[n+]2CC)Sc2ccccc21	1.2*	-170	100*	x	1.3*	-4
COc1ccc(C(C)=O)cc1CSc1nc2ccccc2c(=O)n1-c1ccccc1C	71	31	78*	0.18	57	5
O=C(N/N=C/c1cccnc1)c1ccc(CN2c3cccc4cccc(c34)S2(=O)=O)cc1	x	0	-2	0.52	x	10
COc1ccc(CCNC(=O)C(=O)N/N=C/c2cccs2)cc1OC	x	11	-2	-0.19	x	3
Cc1ccc(S(=O)(=O)Nc2cc(C(C(=O)OC(C)C)C(=O)C(F)(F)F)c(O)c3ccccc23)c(C)c1 (centres undefined)	68	x	92*	x	62	5
O=C(CCl)N1c2ccccc2OCC1c1ccccc1 (centres undefined)	90	x	57*	x	86	4
Cc1ccc(S(=O)(=O)N2CCN(CCC#N)CC2)cc1	x	28	-1	1.4	x	3

Compound activity: PubChem BioAssay, several laboratories
